Screening results as filed in PubChem.
HT1080 IDH1KD tx: kills HT-1080 cells with IDH1 knockdown; HT-1080 IDH1 knockdown viability, ATP luminescence, 48 h; Potency, µM (doses to about 46.1 µM), inactives show at the top dose activity, negative = toxicity, actives largely listed as cytotoxic; 360,000 compounds, 2% hits; AID 686971;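 note: potency is the fitted concentration of half-maximal effect; 0% = DMSO wells and -100% = cell-free medium wells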
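Cytotoxicity counter-line: IDH1KD HT-1080, 48 h, CellTiter-Glo. Curves classed by r2, magnitude and activity.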
DT40 TDP1 CPT: DT40-hTDP1 cell growth loss with CPT | chicken DT40 Tdp1-/-;hTDP1 cells + 20 nM CPT, ATP luminescence, 48 h | Potency, µM (highest dose often 46.2 µM), for inactives: at the top dose activity change, negative = growth inhibition, most hits filed as inhibitors | 420,000 compounds, 12% hits | AID 686979; note: potency is the fitted concentration of half-maximal effect; nearly all actives have a fitted effect of over 55% in size
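Chicken DT40 Tdp1-/- cells stably complemented with human TDP1 were seeded at 400 cells/well in medium containing 20 nM camptothecin, exposed to pin-transferred compounds, and grown at 37 °C for at least 48 hr. Viability was read as ATP luminescence.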
IL1B secr inh: inflammasome signaling inhibition, IL-1 beta readout; THP-1 LPS/ATP IL-1B secretion, AlphaLISA, 16 h; stronger effect = lower value; activity change, % at 57.5 µM; 360,000 compounds, 4.7% hits; AID 743279; in the data active = activity change below about -50%; inconclusive = mostly about -30% to -49%
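THP-1 cells pretreated 1 hr with compounds (up to 57.5 uM final), then stimulated with LPS (250 ng/mL final) plus ATP (1.25 mM final); secreted IL-1B measured by AlphaLISA after 16 hr, decreased signal indicating inhibition.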
TDP1 cell noCPT: qHTS for Inhibitors of human tyrosyl-DNA phosphodiesterase 1 (TDP1): qHTS in cells in absence of CPT | AID 686978, 2013 | 420,000 compounds, 15% hits | Potency, µM (series often up to 46.2 µM), for the others: at the highest dose activity change, negative = growth inhibition, hits mostly inhibitors | DT40 Tdp1-/- hTDP1 cells, no CPT, ATP luminescence, 48 h; note: potency is the fitted concentration of half-maximal effect; nearly all actives have a fitted effect of over 55% in size
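Chicken DT40 Tdp1-/- cells complemented with human TDP1, screened without camptothecin (DMSO vehicle only), 400 cells/well. Compounds pin-transferred, cells incubated at 37 °C for at least 48 hr. Growth read as ATP-dependent luminescence (CellTiter-Glo, 30 min at RT).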
HT1080NT lethal: kills 2HG-producing HT-1080-NT fibrosarcoma cells | HT-1080-NT fibrosarcoma viability, CellTiter-Glo ATP luminescence, 48 h | Potency, µM (top dose mostly 46.1 µM), inactives show at the top dose activity, negative = less viability, actives largely listed as cytotoxic | 360,000 compounds, 1.6% hits | AID 686970;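 note: NT is the 2HG producing partner of a matched IDH1 knockdown line; potency is the fitted concentration of half-maximal effect; 0% = DMSO-treated cells and -100% = media-only wells without cells; nearly all actives have a fitted effect of over 55% in size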
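750 cells/well, RPMI + 5% FBS; 2 h settle, compound pin-transfer, 48 h at 37 degrees C. CellTiter-Glo 10 min RT, luminescence. Normalized to DMSO and media-only wells.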
Numbers without * were called inactive; u = inconclusive; x = no result shown; [ ] = another dose, or the depositor's remark. Most compounds without a hit are left out; they make up all but 19% or so of the library. Unless noted, calls come from the whole dose curve; as a rule, active = well fitted curve in the direction sought with a large enough effect; inconclusive = small, poorly fitted or top-dose-only effect, or another doubt; inactive = no such curve, though single readings can be large; an effect the other way counts as inactive or inconclusive. Unless noted, % is set by controls: 0 for no effect and ±100 for the full control effect.

SMILES	HT1080 IDH1KD tx	DT40 TDP1 CPT	IL1B secr inh	TDP1 cell noCPT	HT1080NT lethal
CN1CCc2nc(SCc3cccc(Br)c3)c(C#N)cc2C1	u	u	-7	18µM*	u
O=C(O)CNCP(=O)(O)O	x	-4%	x	3%	x
Cc1cccc2nc(-c3ccccc3)c(-c3ccc(CN4CCC(n5c(=O)[nH]c6ccccc65)CC4)cc3)nc12	u	9.2µM*	-51*	13µM*	u
Cn1cnc(CCN)c1	2%	6%	2	-15%	14%
COc1ccc(NC(c2ccccc2F)P(=O)(Oc2ccccc2)Oc2ccccc2)cc1 (stereo not drawn)	u	u	-23	u	-21%
Cc1ccc(CNC(=O)C(=O)NCC(c2cccnc2)N2CCN(c3ccc(F)cc3)CC2)cc1 (stereo not drawn)	x	4.1µM*	x	3.3µM*	x
O=c1[nH]c2ccccc2n1C1CCN(C(CCc2ccccc2)c2nnnn2Cc2ccccc2)CC1 (stereo not drawn)	6.5µM*	2.3µM*	-93*	2.6µM*	7.3µM*
COc1ccc(CCN)cc1	x	-19%	x	-20%	x
COc1ccc(/C=N\N=C(N)N)cc1	0%	u	-10	16µM*	-2%
COc1cc(Br)cc(CN2CCN(C)CC2)c1O	2%	0%	2	1%	7%
COC(=O)C1=C(C)NC(=S)NC1c1ccc(N(CCCl)CCCl)cc1Cl (stereo not drawn)	0%	9.2µM*	-28	21µM*	0%
O=C(c1ccco1)c1cn(Cc2ccc(Cl)cc2)c2ccccc12	u	-113%	-15	u	u
Cc1cc(N2CCN(S(=O)(=O)c3ccc(Cl)cc3)CC2)c2ccccc2n1	u	23µM*	-64*	21µM*	u
CCN(C[C@H]1N[C@@](CC)(C(=O)OC)[C@H]2C(=O)N(Cc3ccccc3)C(=O)[C@@H]12)C(=O)Nc1ccc(Cl)cc1	-23%	u	-23	21µM*	0%
CCCCNCc1cc(Cl)c(OCCC)c(OCC)c1	u	u	-64*	u	u
Cc1ccc(OCC(=O)N2CCN(Cc3cccnc3)CC2)cc1	11%	-25%	-5	0%	u
Cc1ccc2c(c1)C1CN(C)CCC1N2C(=O)c1cn(-c2ccccc2)nc1-c1ccccc1 (stereo not drawn)	21µM*	u	u	16µM*	x
COC(=O)C1=C(c2cccc(OC)c2OC)C[C@@H]2CC[C@H]1N2C(=O)NCCNC(C)=O	8%	0%	5	-2%	9%
COc1ccc2o/c(=N\O)c(C(=O)Nc3ccc(C)cc3)cc2c1	10%	23µM*	u	u	3%
O=C(NCc1cccnc1)NC1CCCCC1	-5%	-11%	-2	-8%	0%
CC(C)CC1C(=O)N(Cc2cn(CC3CCCCC3)nn2)CCS(=O)(=O)N1Cc1ccc(-c2ccc(F)nc2)cc1 (stereo not drawn)	-27%	21µM*	-3	18µM*	-29%
CC(=O)O[C@H]1C[C@@H]2OC3C=C(C)CCC3(C)[C@@]1(C)[C@@]21CO1 (stereo partly drawn)	x	0.58µM*	-100*	1µM*	u
CCc1nc(SC)ncc1C(=O)Nc1ccc(Cl)cc1C(=O)c1ccccc1	x	-1%	x	u	x
CCOC(=O)c1ccccc1OC(=O)NNc1ccccc1	12µM*	8%	0	-15%	5.8µM*
COc1ccc(CCNCc2c(OC)ccc3ccccc23)cc1	-24%	13µM*	-64*	13µM*	u
SMILES	HT1080 IDH1KD tx	DT40 TDP1 CPT	IL1B secr inh	TDP1 cell noCPT	HT1080NT lethal
CCCNC1=C(C)C(=O)C2=C(C1=O)C(COC(N)=O)[C@]1(OC)C3NC3CN21 (stereo partly drawn)	-4%	u	-18	0.26µM*	-7%
CC(C)CNC(=O)/C=C/C=C/CCCCCC/C=C/c1ccc2c(c1)OCO2	6%	-7%	11	-17%	0%
Cc1ccc(-n2c(O)c(/C=N/Nc3ccccc3)c(=O)[nH]c2=O)cc1C	6.5µM*	24%	-2	-18%	u
Cc1ccc2c(c1)[C@H]1[C@H](CO2)[C@H](c2ccccc2)[C@]2(C)C(=O)N(CC3CCCO3)CC(=O)N12 (stereo partly drawn)	8%	3%	-10	u	2%
O=c1[nH]c2ccccc2n1C1CCN(C(c2nnnn2Cc2ccccc2)C2CC2)CC1 (stereo not drawn)	21µM*	16µM*	-5	21µM*	u
CC1(CCCc2ccc(N(CCCl)CCCl)cc2)NC(=O)NC1=O (stereo not drawn)	0%	0.41µM*	1	0.52µM*	-1%
CCCCn1c(O)c(C(CC)=NCc2ccc3c(c2)OCO3)c(=O)[nH]c1=O	-27%	u	-22	u	-16%
CCOC(=O)C(=CNc1ccc(C(O)(C(=O)OCC)C(F)(F)F)cc1C)C(=O)OCC (stereo not drawn)	-13%	21µM*	-12	12µM*	-15%
CCSc1nnc([C@@H](N)Cc2ccccc2)o1	-5%	-14%	0	-3%	4%[9.24 µM]
CCC(C)N1C(=O)/C(=C\c2cnc(N(C)C)nc2)C(=O)NC1=S (stereo not drawn)	-25%	u	-52*	u	u
O=C(N/N=C\C1C(=O)NC(=S)N(c2ccccc2)C1=O)c1ccc(O)cc1 (stereo not drawn)	21%	11%	11	9%	8%
Cc1ccc(N2C(=O)NC(=O)/C(=C/c3ccc(-c4ccc(C(=O)O)c(Cl)c4)o3)C2=O)cc1	18%	1%	0	6%	24%
O=C1NC(=O)N(c2ccc3c(c2)OCO3)C(=O)/C1=C/c1cccs1	-13%	u	-104*	u	4%
COc1ccc(C(=O)C2CCCN(C3CSCCSC3)C2)c(OC)c1 (stereo not drawn)	-3%	u	-6	23µM*	-7%
CNc1ccc2oc(C[C@H]3O[C@@]4(CC[C@H]3C)O[C@H]([C@H](C)C(=O)c3ccc[nH]3)[C@H](C)C[C@H]4C)nc2c1C(=O)O	2.1µM*	0.026µM*	39	0.18µM*	1.5µM*
COc1ccc(S(=O)(=O)Nc2cc(C(=O)NC3CCCCCC3)ccc2N2CCOCC2)cc1	u	u	-18	u	u
CC(=O)O[C@]1(C)C(=O)OC/C2=C/CN(C)CCC(OC(=O)[C@@](O)(C(C)O)C[C@H]1C)C2=O (stereo partly drawn)	19%	19%	-4	16%	14%
